# In PubChem BioAssay AID1981 (Southern Research Specialized Biocontainment Screening …, 2009):
# Screen size: about 2,200 compounds; about 480 (22%) were called active. These entries were drawn from the full list. Measured potencies and affinities stand elsewhere. A number with no mark means an inactive call. How the calls were made is not given here.
# Assay: S. Typhimurium GFP fluorescence dose response in modified counterscreen for PhoP regulon inhibitor project (AID 1981);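 further: 0% = induced DMSO wells and 100% = uninduced wells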
# Conditions: 4 h; series mostly up to 150 µM; inhibition: at the top concentration
row,SMILES,inhibition [%]
1,S=C(NCc1cccnc1)Nc1cccc(Cl)c1,-0.39
2,CCOc1ccc(S(=O)(=O)Nc2ccc(C(=O)N/N=C/c3c(C)nn(-c4ccccc4)c3N3CCCC3)cc2)cc1,-6.55
3,Cc1cccc(NC(=O)Cn2c(/C=C/c3ccccc3)nc3ccccc32)c1,-10.8
4,CC1CCCCN1Cc1cnc(Cl)s1 (stereo not given),2.45
5,Cc1ccc2nc(Cc3ccc(N)cc3)[nH]c2c1,9.83
6,Cc1ccc(-c2csc(N=C(N)N)n2)c(C)c1,30.2
7,Cc1ccc(-c2nc3ccccc3s2)cc1S(=O)(=O)N1CCCC1,-11.2
8,Cn1c(SCC(=O)N2c3ccccc3CCc3ccccc32)nnc1-c1cc2ccccc2cc1O,34.6
9,O=S(=O)(NC1=NCCCCC1)c1cccs1,2.48
10,Cc1ccc(NC(=O)C2CC(=O)NC(N3CCCCC3)=N2)cc1Cl (stereo not given),0.62
11,Cc1nn(CCOc2ccccc2)c(=O)n1-c1ccc(F)cc1,-5.37
12,CC(Cc1ccccc1Sc1ccccc1O)N(C)C (stereo not given),-3.13
13,CC(CCc1ccccc1)NC(=O)c1ccccc1 (stereo not given),-1.11
14,CC(C)CCn1c(SCC(=O)N2CC(=O)Nc3ccccc32)nc2scc(-c3cccs3)c2c1=O,0.62
15,O=C(O)C1(P(=O)(c2ccccc2)c2ccccc2)CCC1,-20.8
16,N#Cc1c(-c2ccccc2)ccn(Cc2cccc(Cl)c2)c1=O,0.47
17,COc1ccc(-c2nc3ncccc3n2O)cc1,-14.9
18,Nc1ccccc1NC1=CC(=O)CC(c2ccco2)C1 (stereo not given),3.13
19,CCn1cc(C(=O)OCC(=O)Nc2ccc(S(=O)(=O)N3CCCC3)cc2)c(=O)c2ccc(C)nc21,-9.11
20,CCn1cc(C(=O)O)c(=O)c2cnc(N3CCN(C(=S)NC(=O)c4ccc(Cl)cc4)CC3)nc21,-19.7
21,COc1ccccc1N1CCN(C(=O)CSc2nc3ccccc3o2)CC1,5.8
22,O=C(O)Cn1cc(C(=O)c2ccco2)c2ccccc21,-6.5
23,O=S(=O)(c1ccc(S(=O)(=O)N2CCN(C/C=C/c3ccccc3)CC2)cc1)N1CCCC1,-21.5
24,NS(=O)(=O)c1ccc(Nc2nc(-c3ccc(O)cc3)cs2)cc1,-5.72
25,Fc1cccc(NCc2cn3ccccc3n2)c1,0.65

row,SMILES,inhibition [%]
1,CNc1nnc(-c2cccc(N(C)C)c2)s1,-1.85
2,COC(=O)c1c(C)[nH]c(C(C)=O)c1C,-4.71
3,COc1ccc2c(c1)C1C=CCC1C(c1cc3c(cc1Br)OCO3)N2 (stereo not given),26.4
4,COc1ccc(C(=O)N2CCc3cc(OC)c(OC)cc3C2)cc1OC,-2.44
5,COc1ccc(S(=O)(=O)N2CCN(Cc3ccccc3)CC2)cc1,1.55
6,COc1ccc(C(=O)On2c(-c3ccc(Br)cc3)nc3ccccc3c2=O)cc1,6.84
7,COc1cccc(/C=N/n2c(C)nc3ccccc32)c1OC,-10.1
8,CCCn1c(N)nc2ccccc21,14
9,COc1ccc2c(c1)nc(N)n2Cc1ccccc1,5.95
10,CCCCn1c(N)nc2ccccc21,13.4
11,CSc1nc2ccccc2n1Cc1cccc(F)c1,-9.11
12,CCOc1cc(S(=O)(=O)N2CCN(CC)CC2)ccc1Cl,-9.5
13,CC(C)Cn1cnc2sc3c(c2c1=N)CCCC3,-13
14,CCn1c(C)cc(=S)c2ccccc21,-32
15,CC(C)(C)C1CCC2(CC1)Nc1cccc3cccc(c13)N2,36.6
16,Cc1ccc(C(=O)CSc2ncnc3sc4c(c23)CCCC4)cc1,-11.5
17,c1ccc(Cn2nnc3c(NCc4ccc5c(c4)OCO5)nc(C4CC4)nc32)cc1,-2.72
18,CCC(CC)C(=O)N1c2ccc(F)cc2CCC1C (stereo not given),0.41
19,Cc1nc(N2CCN(Cc3ccccc3)CC2)nc2c1C(=O)CC(C)C2 (stereo not given),5.44
20,Cc1cc(/C=N/NC(N)=S)c(C)n1-c1ccc(Cl)c(Cl)c1,-26.8
21,Cn1cccc1CC(=O)N/N=C/C(Cl)=C/c1ccccc1,15.1
22,CSc1ccc2c(c1)C(N1CCN(C)CC1)Cc1ccccc1S2 (stereo not given),20.5
23,c1ccc2c(c1)Sc1ccccc1N2CC1CN2CCC1CC2 (stereo not given),18.1
24,O=C(CSc1nc2ccccc2o1)Nc1ccc(N2CCOCC2)cc1,-19.7
25,O=C1CC(c2ccccc2)n2nc(NC(=O)c3ccccc3)nc2N1 (stereo not given),-4.4

row,SMILES,inhibition [%]
1,CCN(c1ccc(OCC(=O)OCC(=O)Nc2ccc(F)c(F)c2F)cc1)S(=O)(=O)c1ccccc1,11.7
2,O=C(Cc1n[nH]c(=O)c2ccccc12)OCC(=O)c1ccc2c(c1)OCCO2,6.84
3,CC1CCN(C(c2cc3cc4c(cc3[nH]c2=O)OCO4)c2nnnn2CC2CCCO2)CC1 (stereo not given),-12.8
4,COc1ccc(N(CC(=O)Nc2ccccc2SC)S(C)(=O)=O)cc1OC,-0.04
5,Nc1cc(N)nc(SCc2cc(=O)oc3cc4c(cc23)CCC4)n1,0.78
6,Nc1nnc(Sc2ccc(Cl)cc2[N+](=O)[O-])s1,0.13
7,CCN(CC)S(=O)(=O)c1ccc2[nH]cc(C(=O)NCCc3ccccc3)c(=O)c2c1,3.6
8,O=C(CSc1nccc(=O)[nH]1)N1c2ccccc2CCc2ccccc21,-5.17
9,O=C(CSc1nc(Nc2ccccc2)nc(N2CCOCC2)n1)Nc1ccc([N+](=O)[O-])cc1,2.48
10,Cc1cc(=O)oc(C)c1C(=O)NCc1cccnc1,2.68
11,O=C(NNc1nc(-c2ccccc2)cs1)c1ccco1,-17.3
12,COc1ccc(Cl)cc1Nc1nc(-c2sc(NC(=O)c3ccco3)nc2C)cs1,17.1
13,Cc1cc(C)cc(OC(=O)CS(=O)c2ccc(C(F)(F)F)cc2[N+](=O)[O-])c1 (stereo not given),-13.2
14,c1ccc2c(c1)[nH]c1c(N3CCCC3)ncnc12,17.7
15,O=C(CCCNS(=O)(=O)c1ccccc1)NCc1ccco1,-7.4
16,O=Cc1cccn1Cc1ccccc1[N+](=O)[O-],1.61
17,CCN1CCN(c2oc(COc3ccc(Cl)cc3)nc2C#N)CC1,-4.31
18,CCOC(=O)c1cnc2ccc(OCC)cc2c1N1CCN(c2ccccc2)CC1,-3.31
19,COc1ccc2cc(C#N)c(NC(C)C)nc2c1,-0.85
20,COc1cc(C2NC(=O)NC(c3ccccc3)=C2C(C)=O)ccc1OCC(=O)O (stereo not given),-5.88
21,CC1CCCC(C)N1/N=C/c1c[nH]c2ccc(Br)cc12 (stereo not given),11
22,COc1cccc(N=Cc2c[nH][nH]c2=O)c1,-0.27
23,O=C(OCc1ccccc1)Oc1cncc(C(=O)O)c1,11.2
24,COC(=O)c1ccc(C(=O)OC)c(NC(=O)COc2ccccc2OC)c1,-0.88
25,CC(=O)Nc1nc2nc(-c3ccccc3)cc(-c3ccccc3)n2n1,-10.5
